Screens (PubChem)
SMN2 splice enh: enhancers of SMN2 splice variant expression; HEK293 SMN2-luciferase splicing reporter, luminescence, 30-36 h; 2.8% of 210,000 active; AID 1458; Potency, µM (doses to about 46.1 µM), without a hit: top-dose activity change, positive = activation, usual class: activators; also: % of control where 0% means no effect; nearly all actives have a fitted effect of over 55% in size
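qHTS luciferase splicing reporter: luminescence rises when SMN2 exon 7 is included in transfected HEK293 cells. Compound exposure lasted 30-36 h at 37C, with 4.5 mM final sodium butyrate as control, followed by a ONE-Glo read.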
NPC1 promoter act: activates the NPC1 promoter; 2.4% of 320,000 active; AID 485313; Huh7 NPC1 promoter luciferase reporter, 24 h; Potency, µM (doses to about 9.22 µM), without a hit: at the highest dose activation, hits mostly activators; also: % of control where 0% means no effect; nearly all actives have a fitted effect of over 60% in size
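Stable NPC1-promoter luciferase Huh7 line; cpd (DMSO) 24 h, 37 °C, 5% CO2; Amplite luciferase reagent 10 min RT; luminescence readout. qHTS format.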
FLuc counter: inhibits or activates purified firefly luciferase, miR-21 counter-screen; purified FLuc, Km substrates, luminescence inhibition; Potency, µM (doses to about 57.5 µM), inactives show at the highest dose activity change, negative = inhibition, actives largely listed as inhibitors; 6.9% of 360,000 active; AID 588342;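 also: plate controls were vehicle for no effect and reference inhibitor for full effect; nearly all actives have a fitted effect of over 55% in size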
Target sequence (P08659 whole entry, looked up): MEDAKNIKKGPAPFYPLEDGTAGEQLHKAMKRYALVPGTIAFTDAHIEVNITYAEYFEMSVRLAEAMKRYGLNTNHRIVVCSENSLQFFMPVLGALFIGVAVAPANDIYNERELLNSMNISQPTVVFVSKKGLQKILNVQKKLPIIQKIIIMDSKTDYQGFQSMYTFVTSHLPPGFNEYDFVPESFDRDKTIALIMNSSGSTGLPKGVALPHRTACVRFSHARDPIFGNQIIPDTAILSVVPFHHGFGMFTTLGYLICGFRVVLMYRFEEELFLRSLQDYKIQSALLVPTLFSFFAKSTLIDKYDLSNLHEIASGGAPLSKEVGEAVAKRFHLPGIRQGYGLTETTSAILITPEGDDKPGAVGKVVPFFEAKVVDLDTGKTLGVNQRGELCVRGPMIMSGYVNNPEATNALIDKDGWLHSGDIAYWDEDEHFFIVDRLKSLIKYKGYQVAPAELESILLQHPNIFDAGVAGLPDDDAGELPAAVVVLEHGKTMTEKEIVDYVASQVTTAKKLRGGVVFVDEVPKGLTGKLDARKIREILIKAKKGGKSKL
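Purified P. pyralis luciferase (10nM final) with 10uM D-luciferin and 10uM ATP (Km levels) in 50mM Tris acetate pH 7.5, 10mM Mg acetate, 0.01% Tween-20, 0.05% BSA; qHTS 6-point titration, ~60 µM downward; luminescence read.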
ELG1 genotox: induces genotoxicity in HEK293T cells with luciferase-tagged ELG1 | 1.3% of 330,000 active | HEK293T ELG1-luciferase reporter, luminescence, 16 h | Potency, µM (doses to about 46 µM), without a hit: at the highest dose activity change, positive = activation, hits mostly activators; also: % of control where 0% means no effect; nearly all actives have a fitted effect of over 60% in size
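After overnight (16 hr) compound treatment at 37 °C, ELG1-luciferase HEK293T cells were lysed with ONE-Glo; luminescence quantified 30 min later at room temperature.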
ELG1 repair inh: blocks ELG1-dependent DNA repair in HEK293T cells. HEK293T ELG1-luciferase reporter, luminescence, 16 h; DNA damage induced by 5-fluorouridine. Potency, µM (top dose mostly 46.1 µM), for the others: at the highest dose activity change, negative = inhibition, usual class: inhibitors. 2.3% of 330,000 active. AID 504467; also: % is scaled to controls: 0 for no effect and ±100 for the full control effect; nearly all actives have a fitted effect of over 55% in size
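Luminescence from the luciferase reporter, measured 30 min after ONE-Glo reagent at room temperature, was the read-out. Beforehand, 2,000 cells per well were exposed for 16 hr at 37 °C to 5-fluorouridine together with compound or vehicle.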
Rab9 prom act: Rab9 promoter activation; Huh7 Rab9 promoter-luciferase reporter, luminescence, 24 h; Potency, µM (titrated, usually from 9.22 µM), for the others: at the top dose activation, negative = inhibition, actives largely listed as activators; 2.8% of 320,000 active; AID 485297; also: % of control where 0% means no effect; nearly all actives have a fitted effect of over 60% in size
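Quantitative HTS format; Huh7 Rab9-luciferase reporter cells (1500/well) receive compound 2 h post-plating, incubate 24 h at 37 °C, then get luciferase reagent for 10 min before luminescence reading.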
Numbers without * were called inactive; ? = inconclusive; . = no result shown. Shown are actives, neighbours in structure and some others; about 9.2% of the full set was active somewhere. Calls follow the shape of the dose curve; as a rule, active = well fitted curve in the direction sought with a large enough effect; inconclusive = small, poorly fitted or top-dose-only effect, or another doubt; inactive = no such curve, though single readings can be large; an effect the other way counts as inactive or inconclusive. Potency is read from the fitted curve at half-maximal effect.

SMILES | SMN2 splice enh | NPC1 promoter act | FLuc counter | ELG1 genotox | ELG1 repair inh | Rab9 prom act
Cc1ccc(/C=N/Nc2ccc3ccccc3n2)o1 | 1.1µM* | 0.71µM* | 0.48µM* | ? | ? | 0.13µM*
CC(C)(C)OC(=O)NCc1ccc(CNC(=O)c2nc[nH]c2C(=O)N2CCc3ccccc3C2)cc1 | . | -2% | -2% | -6% | ? | -4%
COc1ccccc1C(=O)/C=C/c1ccc(N2CCCCC2)c([N+](=O)[O-])c1 | -84% | ? | 6µM* | ? | ? | ?
Cc1ccc(S(=O)(=O)NCc2ccccc2)cc1C(=O)NC1CCC(C)CC1 (stereo not given) | . | ? | ? | ? | ? | 1.3µM*
Cc1cc2nc(-c3ccc(SCc4ccc(C#N)cc4)nc3)[nH]c2cc1C | -26% | -3% | 5.4µM* | 1% | ? | -3%
Cc1cccc2sc(NC(=O)C3CCCN(S(=O)(=O)c4cccc5nonc45)C3)nc12 (stereo not given) | 0% | -19% | 2% | -1% | ? | 1%
CCOc1cccc(C=Nc2cc(C)cc(C)c2O)c1O | 14% | 3% | 27µM* | 3% | -24% | 9%
CCOc1ccccc1NC(=O)CN(c1ccc(Cl)cc1)S(C)(=O)=O | . | 0% | 0% | 0% | -5% | -4%
Cc1c(C(=O)NCc2ccccn2)oc2ccc(S(=O)(=O)N3CCC4(CC3)OCCO4)cc12 | -6% | -4% | 4% | -2% | ? | -7%
CCCCCc1ccc(-c2ccc(/C=C/C(=O)O)cc2)nc1 | -35% | ? | 0.38µM* | ? | ? | ?
O=c1c2ccccc2nc(/C=C/c2ccc(Cl)cc2)n1CCO | . | -3% | -4% | 2% | -13% | -1%
CC(=O)CSc1ccc(-c2nc3ccccc3[nH]2)cn1 | . | 0.56µM* | 4.3µM* | ? | ? | 0.71µM*
C=CCN(CC=C)S(=O)(=O)c1ccc(C(=O)Nc2nnc(CSC)o2)cc1 | -22% | -2% | -19% | -18% | 18µM* | -3%
C=CCNc1nnc(-c2ccncc2)s1 | -5% | 0% | -1% | -1% | -6% | 16%
CC(=O)c1cccc(NC(=O)c2ccc(OC3CSC3)cc2)c1 | -42% | 22% | ? | -11% | ? | 29%
CC1(C)CN2C(=O)c3ccccc3C2(C)S1 (stereo not given) | -4% | -2% | 0% | 2% | -3% | 3%
CCc1nnc(NC(=O)c2csc3c2CCC(C)C3)s1 (stereo not given) | ? | ? | -8% | ? | ? | 2µM*
CC(C)c1nnc(NC(=O)C2CCN(S(=O)(=O)c3ccc(-n4cnnn4)cc3)CC2)s1 | 5% | 0% | 0% | 1% | -1% | 0%
C[C@@H](C(=O)Nc1ccc2c(c1)OCCO2)n1c(=O)[nH]c2ccccc2c1=O | . | 3% | 15µM* | ? | ? | 18%
CN1C2CCC1CC(NS(=O)(=O)c1ccc(C#N)cc1)C2 (stereo not given) | . | 2% | 3% | -1% | 16% | 2%
CC(SC1=NCCN1S(C)(=O)=O)c1ccccc1 (stereo not given) | . | -4% | -2% | 1% | 9% | -2%
O=C(/C=C/c1ccccc1)Nc1ccc(Br)cn1 | 11µM* | 3% | ? | ? | ? | 1.4µM*
Clc1ccc(-c2nnc3n2CCCCC3)cc1 | 9% | 0% | -1% | 2% | 10% | -9%
O=C1/C(=C/c2cccc3ccccc23)CCCc2ccccc21 | ? | 20% | 13µM* | 14% | ? | 26%
COc1ccc(-c2cn3nc4c(nc3n2)CCCC4)cc1 | ? | 0.45µM* | 0.54µM* | ? | ? | 0.35µM*
COc1ccc(-c2nc(-c3ccccc3)c(Nc3c(C)cccc3C)o2)cc1 | 15% | . | . | . | . | .
COc1ccc2[nH]cc(/C=C/C(=O)c3ccccc3)c2c1 | . | 3.2µM* | 3.4µM* | ? | ? | 1.6µM*
